Experimental data taken from PubChem BioAssay (NCATS).
Some of the results follow. Records with an inconclusive call do not appear. Calls of active or inactive are those of the source. The call rests on the fitted dose curve; in most records, active means well fitted inhibition curve with a large enough effect; inconclusive means small, poorly fitted or top-dose-only effect, or another doubt; inactive means no such curve, though single readings can be large or run the other way.

Target: DNA polymerase eta (Homo sapiens) (UniProt Q9Y253)
Experiment: qHTS for Inhibitors of Polymerase Eta: Confirmatory Assay for Cherry-picked Compounds (AID 720502)
Conditions: Pol eta primer extension, TAMRA/BHQ fluorescence, 10 min
Text: The Y-family of DNA polymerases, such as the Polymerase Eta (Pol eta), are specifically involved in DNA repair. Pol eta copies undamaged DNA with a lower fidelity than other DNA-directed polymerases. However, it accurately replicates UV-damaged DNA. When thymine dimers are present, this polymerase inserts the complementary nucleotides in the newly synthesized DNA, thereby bypassing the lesion and suppressing the mutagenic effect of UV-induced DNA damage. […] Thus, while Pol eta's (and most likely iota's) normal function is to protect humans against the deleterious consequences of DNA damage, under certain conditions they can have deleterious effects on human health. As a consequence, small molecule inhibitors of Pol eta (identified from a high throughput replication assay) have potential therapeutic applications. A 1536-well format, fluorescence based, high-throughput screen (AID 588591) is developed in collaboration with the National Institute of Child Health & Human Development (NICHD) to screen for inhibitors of the Pol eta enzyme. This screen is used to validate the activity of the selected compounds from the primary assay against the human Pol eta. Inhibition is the desired outcome for this assay. NIH Chemical Genomics Center [NCGC] NIH Molecular Libraries Probe Centers Network [MLPCN] MLPCN Grant: MH090825 Assay Submitter (PI): Roger Woodgate, NICHD
Three microliters of reagents (buffer in column 3 and 4 as negative control while 10 nM Pol eta in columns 1, 2, and 5-48) were dispensed into a 1536-well black solid-bottom plate. Compounds (23 nL) were transferred via Kalypsys pin tool equipped with 1536-pin array. The plates were then incubated for 15 min at room temperature, and 1 uL of substrate was added to start the reaction for a final concentration of 50 nM. The substrate was made by the annealing of unlabeled oligodeoxynucleotide primer (59-[…]-39) and TAMRA-labeled reporter strand (59-[…]-6-TAMRA-39) to oligodeoxynucleotide template labeled with BHQ-2 (59-BHQ-2-[…]-39) described in detail at the Yamanaka et.al. (PLOS, 2012) reference paper. The assay plates were initially read after 0 min and again after 10 min of kinetic reaction using the PerkinElmer Viewlux reader equipped with 525 nm excitation and 598 nm emission filters.
Potency means the concentration at half of the fitted maximal effect.

Sequence of DNA polymerase eta (Homo sapiens) (Q9Y253 whole entry, looked up): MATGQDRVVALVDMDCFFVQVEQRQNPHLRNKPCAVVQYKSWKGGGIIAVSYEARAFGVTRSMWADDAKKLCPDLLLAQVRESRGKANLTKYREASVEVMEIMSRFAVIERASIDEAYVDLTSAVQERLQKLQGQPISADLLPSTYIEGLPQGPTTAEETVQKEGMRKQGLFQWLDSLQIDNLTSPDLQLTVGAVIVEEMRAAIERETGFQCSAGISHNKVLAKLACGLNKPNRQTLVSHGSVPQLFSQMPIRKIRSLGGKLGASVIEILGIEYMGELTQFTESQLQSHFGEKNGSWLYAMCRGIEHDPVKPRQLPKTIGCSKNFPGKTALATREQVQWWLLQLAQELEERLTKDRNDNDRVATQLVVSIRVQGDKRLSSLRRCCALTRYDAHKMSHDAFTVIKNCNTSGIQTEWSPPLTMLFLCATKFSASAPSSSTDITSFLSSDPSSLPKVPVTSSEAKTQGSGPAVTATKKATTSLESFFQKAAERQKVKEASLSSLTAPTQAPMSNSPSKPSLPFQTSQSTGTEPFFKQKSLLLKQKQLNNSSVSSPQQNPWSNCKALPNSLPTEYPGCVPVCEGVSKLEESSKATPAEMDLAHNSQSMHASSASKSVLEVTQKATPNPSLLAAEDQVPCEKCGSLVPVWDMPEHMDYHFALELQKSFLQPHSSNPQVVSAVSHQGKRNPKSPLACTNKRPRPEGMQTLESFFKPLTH

Potency, active:
Cc1ccc(N=C2NC(=O)/C(=C/C=C/c3ccco3)S2)cc1C 53.6 µM
COC(=O)c1ccc(COc2ccc(/C=C/C(=O)c3ccc(OC)c(CSCC(=O)O)c3)cc2OC)cc1 60.1 µM
Cc1cc(C(=O)N/N=C/c2ccc(O)c([N+](=O)[O-])c2)c(C)n1-c1ccc(F)cc1 75.7 µM
CCOc1ccc(NC(=O)c2ccc(NC(=O)COC(=O)c3ccc(NC(=O)CC#N)cc3)cc2)cc1 75.7 µM
COc1cccc(/C=N/Nc2ccc(S(=O)(=O)Nc3ccccc3C(=O)O)cc2[N+](=O)[O-])c1O 67.5 µM
N#Cc1c(N2CCCCC2)nc(N)c2c(N)nc(SCC(=O)O)cc12 19 µM
O=C(Nc1nc(-c2ccco2)c(-c2ccco2)s1)c1ccco1 26.9 µM
O=c1ccc2c(-c3ccccc3S(=O)(=O)O)c3ccc(O)c(O)c3oc-2c1O 1.07 µM
NC1=CC(=O)C(=O)c2cccnc21 26.9 µM
O=C(O)c1ccc2c(c1)C(=O)N(c1ccc(/C=C/C(=O)c3ccccc3)cc1)C2=O 33.8 µM
Nc1ccc2nc3c(=O)[nH]c(=S)[nH]c3nc2c1 19 µM
CCC(C)Cn1c(O)cc2nn(-c3nc4ccccc4s3)c(=O)c-2c1C (configuration not stated) 75.7 µM
